# Data as given in PubChem BioAssay AID1347426 (Functional Genomics Laboratory (NCATS/FGL), 2020).
# In all, about 31,000 sequences went through this assay and about 1,400 (4.5%) were called active.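 How the source made its calls: active means median seed-adjusted z-score above 1 or below -1; inactive means the rest.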 This excerpt belongs to a sample that is enriched for actives.
# Assay: Novel Modifiers of Survival Motor Neuron (SMN) Protein: Gene Identification via Genome-wide siRNA Screen;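 further: luminescence tracks full-length SMN protein made from the SMN2 reporter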
# Conditions: HEK293T SMN2-luciferase reporter, siRNA knockdown, 72 h; actives lie on both sides
# Summary of the method: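 HEK293T cells stably carrying an SMN2 promoter/splicing cassette–luciferase reporter were reverse-transfected with 1 pmol siRNA per well (druggable-genome library, 3 siRNAs per gene) and grown 72 h at 37 °C. Luminescence, normalized to negative-control siRNA and log10-transformed, was scored as MAD.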
row,Sequence,median seed-adjusted z-score
1,AGUUUAAUCGGAAAGCCUUTT against NANS,-1.54 (active)
2,GCCGUUUGACCAUACAUUATT against SNTB1,0.488 (inactive)
3,CCAAAGCUCUCAUCGGAGATT against GNS,0 (inactive)
4,GGCUUUUAGCCUGAAGAAATT against PRDM5,-0.463 (inactive)
5,GCAAAUCGCUAGCAUCAUUTT against MLL2,-2.11 (active)
6,CGUGGAUUCUUACGGAAGATT against CIT,-0.0585 (inactive)
7,GGUGUUGUCUUGAGGUACATT against ADAMTS1,0.173 (inactive)
8,ACAGUGUGGUUCUUCAUUUTT against C1QL3,-0.276 (inactive)
9,CGGCUAGAAGAGGAACAGATT against LSG1,1.31 (active)
10,GCGUUGGUCGGGAUGAUUATT against P2RY10,-0.432 (inactive)
11,CGACUUGCUAAGCUACAUATT against MAOA,0.665 (inactive)
12,CACGCAGAGUUACCGAAAATT against SPEN,-1.69 (active)
13,UCACAGUCACAUACAGAGATT against SNRPD3,-2.69 (active)
14,GGAAGAGGAGUAGACCUUATT against RAB5A,0.244 (inactive)
15,CCGCUUCACAGGUAGUUAATT against NUP93,1.01 (active)
16,GCAGACAAGUCAACCGUGATT against FRK,-0.14 (inactive)
17,GCGGCAAUCUUGGGAGUAATT against TMPRSS11B,-0.545 (inactive)
18,GCACCUUUGUGACCUAUGATT against KIF9,0 (inactive)
19,GCACGAGGCUGGUACAGUUTT against MFNG,0.377 (inactive)
20,CCUAUGAUCCAACACCAUATT against GMPPA,0.619 (inactive)
21,CAUCAAUGACUCACCCUUUTT against RTN4R,-0.536 (inactive)
22,GGGUCAUUCUAUGGGCAAATT against OGFOD2,0.493 (inactive)
23,GGAACACGCUGACAGGACATT against FZR1,0.729 (inactive)
24,GGCUGCACAUAUACCUUAATT against RRN3,0.0382 (inactive)
25,CAAGAGCAGUUUAAUAGCATT against BAT3,0.567 (inactive)
26,CUACAGCCUAUAUAUGAAATT against FCRL1,-0.873 (inactive)
27,CCAUGGAUGAGACUCCGUATT against PPP1R10,1.41 (active)
28,GCCUUAGUGUGCCUCCCAATT against APLN,0.0181 (inactive)
29,AGCUAACAGCGGCUCAAGATT against NR1H2,0.069 (inactive)
30,AGUUCUUCCUAAUCCGAGATT against DOLPP1,0.00977 (inactive)
